“And” between values parts separate entries of the source, which are not always exact repeats. Equal values may be shown once. Results filed as inconclusive are left out. The source made the active and inactive calls. Unless noted, the call rests on the fitted dose curve; in most records, active means well fitted curve in the direction sought with a large enough effect; inconclusive means small, poorly fitted or top-dose-only effect, or another doubt; inactive means no such curve, though single readings can be large; an effect the other way counts as inactive or inconclusive.
Experiments:
[1] = target: Retinoic acid receptor RXR-alpha (Homo sapiens) (UniProt P19793); assay: qHTS assay for small molecule agonists of retinoid X receptor alpha signaling (AID 588544; calls by dose curve;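 further: 0% = DMSO basal wells and 100% = reference agonist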)
[2] = target: Thyroid hormone receptor beta (Homo sapiens) (UniProt P10828); assay: qHTS assay for small molecule agonists of thyroid hormone receptor beta signaling (AID 588545; calls by dose curve;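 further: 0% = DMSO only and 100% = 10 nM T3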)
Summary of the method: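 TR-UAS-bla-GripTite HEK 293 cells in medium with 2% charcoal/dextran FBS, 0.1 mM NEAA and 1 mM sodium pyruvate were treated with titrated compounds for 18 hrs at 37 C. Beta-lactamase reporter was read with CCF4 dye (ex 405, em 460/530 nm); EC50 from Hill fits.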

[3] = qHTS assay for small molecule antagonists of retinoid X receptor alpha signaling (AID 588546; active means well fitted inhibition curve with a large enough effect in the signal ratio, with a control signal flat, not every such curve was filed as active; the % refers to the signal ratio;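 further: cells stimulated with 9-cis-retinoic acid as agonist; on the % scale 0 is the no-effect control and ±100 the full control effect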); conditions: HEK293T RXRa-UAS-bla, beta-lactamase ratio, antagonist mode; measured here: W530 green channel, cytotoxicity proxy
Summary of the method: (§1)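 Beta-lactamase reporter inhibition, read as CCF4 fluorescence ratio (ex 405, em 460/530 nm) after 2 h at RT. HEK293T UAS-bla cells, 2500/well, were stimulated with 9-cis-RA at 500 or 100 nM final alongside test compound for 18 h at 37 C.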

[4] = target: Retinoic acid receptor RXR-alpha (Homo sapiens) (UniProt P19793); assay: as above; conditions: HEK293T RXRa-UAS-bla, beta-lactamase ratio, antagonist mode
Summary of the method: as §1

[5] = target: Thyroid hormone receptor beta (Homo sapiens) (UniProt P10828); assay: qHTS assay for small molecule antagonists of thyroid hormone receptor beta signaling (AID 588547; active means well fitted inhibition curve with a large enough effect in the signal ratio, with a control signal flat, not every such curve was filed as active; the % refers to the signal ratio;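 further: cells stimulated with 0.4 nM T3 agonist during compound exposure; series mostly up to about 77 µM; on the % scale 0 is the no-effect control and ±100 the full control effect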); conditions: TR-UAS-bla HEK293, beta-lactamase ratio, antagonist mode, 18 h
Summary of the method: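 Inhibition of T3-driven (0.4nM final) beta-lactamase reporter activity was measured over 0.59 nM to 92 uM compound after 18 h at 37 C. The cells were GripTite HEK293 TR-UAS-bla in charcoal/dextran-stripped serum, with CCF4 ratio read-out and IC50 from Hill fits.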

[6] = target: Voltage-gated inwardly rectifying potassium channel KCNH2 (Homo sapiens) (UniProt Q12809); assay: qHTS Assay for Small Molecule Inhibitors of the Human hERG Channel Activity (AID 588834);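 further: lower thallium flux fluorescence means stronger hERG block; nearly all actives have a fitted effect of over 50% in size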; further: potency means the concentration at half of the fitted maximal effect
Summary of the method: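 U2OS cells BacMam-transduced with hERG, 2000 cells/well, compound ~10 min at 37 °C before stimulation buffer. FluxOR thallium flux fluorescence read kinetically on FDSS; decrease indicates block; AC50 from Hill fits.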

[7] = target: Luciferin 4-monooxygenase (Photinus pyralis) (UniProt P08659); assay: Biochemical firefly luciferase enzyme assay for NPC (AID 624030); further: nearly all actives have a fitted effect of over 70% in size; further: potency means the concentration at half of the fitted maximal effect
Summary of the method: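 Direct inhibition of firefly luciferase enzyme (10 nM final, 50 mM Tris Acetate) assessed by luminescence within 5 minutes. Percent activity scaled between DMSO and PTC124 positive control, with concentration-effect curves classified by fit quality and response.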

[8] = S16 Schwann cell viability assay (CellTiter-Glo assay) (AID 624031);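 further: cellular ATP luminescence as a viability measure; series mostly up to about 58 µM; plate controls were DMSO-treated cells for no effect and cell-free wells for full effect; nearly all actives have a fitted effect of over 70% in size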
Summary of the method: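 Luminescent ATP read-out (CellTiter-Glo) after 24 h compound exposure of native S16 rat Schwann cells at 37 °C. Signals were normalized between cell-free wells and DMSO-treated cells, set as 0% activity.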

[9] = S16 Schwann cell PMP22 intronic element firefly luciferase assay (AID 624032);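 further: series mostly up to about 58 µM; plate controls were DMSO for no effect and PTC124 positive control mean for full effect; nearly all actives have a fitted effect of over 30% in size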
Summary of the method: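 Luciferase reporter of PMP22 intronic-element expression in stably transfected S16 rat Schwann cells, read by ONE-Glo luminescence after 24 h compound exposure at 37 C. Activity scaled between DMSO (0%) and positive-control PTC124; concentration-effect curves quality-classified.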

Chain of Thyroid hormone receptor beta (Homo sapiens) (P10828 whole entry, looked up): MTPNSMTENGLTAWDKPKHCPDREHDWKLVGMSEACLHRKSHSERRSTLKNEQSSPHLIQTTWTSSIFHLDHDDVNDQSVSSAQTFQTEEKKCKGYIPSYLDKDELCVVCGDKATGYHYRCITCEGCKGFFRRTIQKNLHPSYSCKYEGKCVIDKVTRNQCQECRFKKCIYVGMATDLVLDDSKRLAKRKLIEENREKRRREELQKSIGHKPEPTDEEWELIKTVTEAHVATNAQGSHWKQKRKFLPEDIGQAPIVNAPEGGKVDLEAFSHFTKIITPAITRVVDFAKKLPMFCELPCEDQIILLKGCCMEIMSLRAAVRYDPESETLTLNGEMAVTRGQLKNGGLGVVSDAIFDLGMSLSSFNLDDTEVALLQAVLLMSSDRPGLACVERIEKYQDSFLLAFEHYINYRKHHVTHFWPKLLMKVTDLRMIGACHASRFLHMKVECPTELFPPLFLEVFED
Chain of Voltage-gated inwardly rectifying potassium channel KCNH2 (Homo sapiens) (Q12809 whole entry, looked up): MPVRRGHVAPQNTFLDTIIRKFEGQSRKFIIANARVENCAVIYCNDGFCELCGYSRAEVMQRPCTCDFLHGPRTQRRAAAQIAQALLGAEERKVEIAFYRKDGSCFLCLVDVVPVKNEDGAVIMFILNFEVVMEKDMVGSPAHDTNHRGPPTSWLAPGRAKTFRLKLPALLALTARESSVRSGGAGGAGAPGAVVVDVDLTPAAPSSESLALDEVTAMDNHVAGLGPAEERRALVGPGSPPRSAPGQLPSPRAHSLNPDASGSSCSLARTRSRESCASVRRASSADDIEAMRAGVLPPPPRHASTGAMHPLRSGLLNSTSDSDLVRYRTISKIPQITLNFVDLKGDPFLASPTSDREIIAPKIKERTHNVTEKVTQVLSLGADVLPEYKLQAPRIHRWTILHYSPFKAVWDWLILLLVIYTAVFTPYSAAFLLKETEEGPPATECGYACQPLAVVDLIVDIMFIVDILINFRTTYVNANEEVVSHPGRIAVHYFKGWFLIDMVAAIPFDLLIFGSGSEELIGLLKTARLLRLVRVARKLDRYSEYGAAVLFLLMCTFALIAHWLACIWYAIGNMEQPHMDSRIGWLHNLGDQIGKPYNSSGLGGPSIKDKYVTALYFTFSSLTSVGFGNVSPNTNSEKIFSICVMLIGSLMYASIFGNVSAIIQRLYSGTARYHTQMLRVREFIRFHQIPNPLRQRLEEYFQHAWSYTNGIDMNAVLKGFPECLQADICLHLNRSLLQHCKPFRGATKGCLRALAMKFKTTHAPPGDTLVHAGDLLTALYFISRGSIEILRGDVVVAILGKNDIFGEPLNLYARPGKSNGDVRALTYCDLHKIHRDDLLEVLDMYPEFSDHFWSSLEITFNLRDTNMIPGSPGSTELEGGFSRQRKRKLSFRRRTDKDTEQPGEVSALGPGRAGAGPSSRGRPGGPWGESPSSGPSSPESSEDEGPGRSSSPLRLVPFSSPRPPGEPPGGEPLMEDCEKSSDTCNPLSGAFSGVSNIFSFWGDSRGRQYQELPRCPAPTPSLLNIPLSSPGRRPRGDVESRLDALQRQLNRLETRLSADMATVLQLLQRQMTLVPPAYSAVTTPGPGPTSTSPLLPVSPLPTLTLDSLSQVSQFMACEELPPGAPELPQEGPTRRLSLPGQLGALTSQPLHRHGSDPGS
Chain of Luciferin 4-monooxygenase (Photinus pyralis) (P08659 whole entry, looked up): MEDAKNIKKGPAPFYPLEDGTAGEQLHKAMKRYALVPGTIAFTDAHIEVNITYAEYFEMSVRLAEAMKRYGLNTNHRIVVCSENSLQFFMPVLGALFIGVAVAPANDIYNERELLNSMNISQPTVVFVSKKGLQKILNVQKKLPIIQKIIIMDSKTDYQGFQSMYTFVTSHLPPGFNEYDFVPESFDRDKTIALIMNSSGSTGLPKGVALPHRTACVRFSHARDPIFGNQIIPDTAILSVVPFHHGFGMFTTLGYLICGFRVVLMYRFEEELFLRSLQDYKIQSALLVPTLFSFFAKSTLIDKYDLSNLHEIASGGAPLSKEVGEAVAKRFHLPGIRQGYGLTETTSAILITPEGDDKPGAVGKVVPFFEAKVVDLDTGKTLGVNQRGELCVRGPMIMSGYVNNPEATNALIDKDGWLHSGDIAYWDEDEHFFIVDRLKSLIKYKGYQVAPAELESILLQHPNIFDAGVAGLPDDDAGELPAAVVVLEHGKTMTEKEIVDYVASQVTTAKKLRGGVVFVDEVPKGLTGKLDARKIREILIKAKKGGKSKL
Chain of Retinoic acid receptor RXR-alpha (Homo sapiens) (P19793 whole entry, looked up): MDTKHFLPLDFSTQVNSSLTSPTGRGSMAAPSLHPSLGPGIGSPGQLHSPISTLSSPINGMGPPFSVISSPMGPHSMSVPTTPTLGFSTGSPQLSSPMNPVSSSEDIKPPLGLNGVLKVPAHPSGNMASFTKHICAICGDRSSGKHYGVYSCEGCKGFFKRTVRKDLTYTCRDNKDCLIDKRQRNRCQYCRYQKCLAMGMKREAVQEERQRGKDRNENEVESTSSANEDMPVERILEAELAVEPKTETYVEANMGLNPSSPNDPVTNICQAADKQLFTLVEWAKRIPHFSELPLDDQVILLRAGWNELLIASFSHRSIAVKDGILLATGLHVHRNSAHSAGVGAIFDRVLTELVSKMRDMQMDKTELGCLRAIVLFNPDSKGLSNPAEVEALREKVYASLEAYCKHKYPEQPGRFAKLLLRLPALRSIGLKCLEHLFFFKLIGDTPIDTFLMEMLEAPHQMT

O=c1[nH]cnc2c1ncn2[C@H]1CC[C@@H](CO)O1
-5.91%: max response [3]
inactive: outcome [1] | outcome [2] | max response [4] 9.86% | activity change % (negative = inhibition) [5] 9.23% | Potency [6] | Potency [7] | Potency [8] | Potency [9]

COC(=O)[C@@H]1[C@H]2C[C@H]3c4[nH]c5ccccc5c4CCN3C[C@@H]2CC[C@@H]1O
active: Potency [6] 11.2 µM

O=C1NC(=O)C(c2ccccc2)(c2ccccc2)N1
-8.37% and -14.2% and -3.37%: max response [3]
inactive: outcome [1] | outcome [2] | max response [4] 15.9% and 2.5% and -5.42% | activity change % (negative = inhibition) [5] -1.15% and 6.61% | Potency [6] | Potency [7] | Potency [8] | Potency [9]

CC(=O)N[C@@H](CS)C(=O)O
-5.69%: max response [3]
inactive: outcome [1] | outcome [2] | max response [4] 2.12% | activity change % (negative = inhibition) [5] -10.2% | Potency [6] | Potency [7] | Potency [8] | Potency [9]

CCCNC(=O)NS(=O)(=O)c1ccc(Cl)cc1
-1.39% and 4.27%: max response [3]
inactive: outcome [1] | outcome [2] | max response [4] 15% and -16.7% | activity change % (negative = inhibition) [5] 15.7% and -17.5% | Potency [6] | Potency [7] | Potency [8] | Potency [9]

O=C(O)c1cc(O)c2c(c1)C(=O)c1cccc(O)c1C2=O
inactive: outcome [2] | Potency [6]

CCn1cc(C(=O)O)c(=O)c2ccc(C)nc21
inactive: outcome [2] | max response [4] -0.374% and 6.98% | activity change % (negative = inhibition) [5] 17.4% and 3.09% | Potency [7] | Potency [8] | Potency [9]
14% and -13.8%: max response [3]

O=c1c(O)c(-c2ccc(O)cc2)oc2cc(O)cc(O)c12
inactive: outcome [1] | outcome [2] | activity change % (negative = inhibition) [5] 0.335% and 4.17%

CC[C@]1(O)C[C@@H]2CN(CCc3c([nH]c4ccccc34)[C@@](C(=O)OC)(c3cc4c(cc3OC)N(C)[C@H]3[C@@](O)(C(=O)OC)[C@H](OC(C)=O)[C@]5(CC)C=CCN6CC[C@]43[C@@H]65)C2)C1
inactive: Potency [6]

CC(=O)c1ccc(S(=O)(=O)NC(=O)NC2CCCCC2)cc1
inactive: outcome [1] | outcome [2] | max response [4] -4.66% and -24.2% | activity change % (negative = inhibition) [5] -3.97% and -18% | Potency [6] | Potency [7] | Potency [8] | Potency [9]
-6.48% and 24.9%: max response [3]

O=C(O)c1cc(-c2ccccc2)nc2ccccc12
active: Potency [7] 18.6 µM
inactive: outcome [1] | outcome [2] | max response [4] -7.59% | activity change % (negative = inhibition) [5] 5.82% | Potency [6] | Potency [8] | Potency [9]
9.45%: max response [3]

O=C(O)Cc1cccc2ccccc12
inactive: outcome [1] | max response [4] 3.25% and 2.98% | activity change % (negative = inhibition) [5] 9.53% and -11.8% | Potency [6] | Potency [7] | Potency [8] | Potency [9]
4.01% and -7.8%: max response [3]

CCCCC1C(=O)N(c2ccccc2)N(c2ccccc2)C1=O
1.64% and -10.6%: max response [3]
inactive: outcome [1] | outcome [2] | max response [4] 0.963% and -0.138% | activity change % (negative = inhibition) [5] 6.78% | Potency [6] | Potency [7] | Potency [8] | Potency [9]

O=C(CCCCCCC(=O)Nc1ccccc1)NO
inactive: Potency [6] | Potency [7] | Potency [8]

O=c1c(-c2ccc(O)cc2)coc2cc(O)ccc12
2.28% and 13.9%: max response [3]
inactive: outcome [2] | max response [4] 8.82% and -46% | activity change % (negative = inhibition) [5] 20.4% | Potency [6]

Clc1ccc(Cn2c(CN3CCCC3)nc3ccccc32)cc1
active: Potency [6] 1.41 µM and 3.98 µM
inactive: Potency [7] | Potency [8]

CC1(C)O[C@H]2C[C@@H]3[C@H]4CCC5=CC(=O)C=C[C@]5(C)[C@@]4(F)[C@@H](O)C[C@]3(C)[C@]2(C(=O)CO)O1
inactive: Potency [6] | Potency [7] | Potency [8] | Potency [9]

CCN(CC)CCOC(=O)c1ccc(N)cc1
inactive: Potency [6] | Potency [7] | Potency [8] | Potency [9]

COc1cccc(-c2cc(=O)c3ccccc3o2)c1N
inactive: Potency [6]

Reference: PubChem BioAssay (NCATS)
